The record followed here is PubChem BioAssay (EPA / NIEHS).

Records with an inconclusive call do not appear. The source made the active and inactive calls. The calls were made as follows: active = hit-call score of the fitted dose curve at least 0.9, where 1 is the maximum; inconclusive = response in the unintended direction; inactive = score below 0.9.

The nature of test [1]: TOX21_p53_BLA_p2_viability: Viability Assessment in the Tox21 HCT-116 p53 Agonism Beta-lactamase Assay, Phase 2 (AID 2283591).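 Also: compound exposure lasted 16 h at 37 °C; actives lower the ATP signal meaning cytotoxicity.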 In outline:
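HCT-116 p53-bla cells (4000/well) rested 5 h at 37C, then received compounds in DMSO (217-fold dilution) for 16 h at 37C, 5% CO2. After the CCF4 read, CellTiter-Glo was added; ATP luminescence was read after 30 min at room temperature.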

Test [2] addresses Cellular tumor antigen p53 (Homo sapiens) (UniProt P04637). Briefly: TOX21_p53_BLA_p2_ratio: Tox21 HCT-116 p53 Agonism Beta-lactamase Assay, Ratio, Phase 2 (AID 2283592). In outline: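 HCT116 cells carrying a p53-responsive beta-lactamase reporter were plated, incubated 5 h at 37C, then dosed with compounds in DMSO (217-fold dilution) for 16 h. CCF4-AM substrate was added for 2 h at room temperature; the 460/530 nm emission ratio gave gain-of-signal activity relative to DMSO.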

Test [3] can be described thus: TOX21_p53_BLA_p3_viability: Viability Assessment in the Tox21 HCT-116 p53 Agonism Beta-lactamase Assay, Phase 3 (AID 2283593).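 Also: cells exposed to compound for 16 h before reading.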 In outline: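 HCT-116 cells (4000/well) rested 5 h at 37C, then got DMSO compounds by pin tool (217-fold dilution) for 16 h at 37C, 5% CO2. After the bla read, CellTiter-Glo was added and luminescence read at 30 min, room temperature.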
Test [4] concerns the target Cellular tumor antigen p53 (Homo sapiens) (UniProt P04637). Briefly: TOX21_p53_BLA_p3_ratio: Tox21 HCT-116 p53 Agonism Beta-lactamase Assay, Ratio, Phase 3 (AID 2283596). In outline:
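HCT116 p53-bla cells (4000/well) given compound in DMSO (217-fold dilution) after 5 h, incubated 16 h at 37C. CCF4-AM substrate 2 h at room temperature; 460/530 nm emission ratio, gain fitted against DMSO.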

Test [5] can be described thus: TOX21_p53_BLA_p4_viability: Viability Assessment in the Tox21 HCT-116 p53 Agonism Beta-lactamase Assay, Phase 4 (AID 2283597).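 Also: hits lower the luminescence signal meaning cytotoxicity.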 In outline: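 HCT116 p53-bla cells (4000/well) rested 5 h at 37C, then received compounds in DMSO (217-fold dilution) for 16 h at 37C, 5% CO2. CellTiter-Glo was added after the CCF4-AM read, and luminescence was read after 30 min at room temperature.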

For test [6], the target named is Cellular tumor antigen p53 (Homo sapiens) (UniProt P04637). Briefly: TOX21_p53_BLA_p5_ratio: Tox21 HCT-116 p53 Agonism Beta-lactamase Assay, Ratio, Phase 5 (AID 2283599). In a few lines:
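HCT-116 cells carrying a p53-inducible beta-lactamase reporter were seeded at 4000 cells/well and dosed after 5 h with compound in DMSO (217-fold dilution). After 16 h at 37C, CCF4-AM substrate was added for 2 h, and the 460/530 nm emission ratio was scored as gain-of-signal versus DMSO.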

Test [7] in a line: TOX21_p53_BLA_p5_viability: Viability Assessment in the Tox21 HCT-116 p53 Agonism Beta-lactamase Assay, Phase 5 (AID 2283600). In a few lines: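 Cells were plated at 4000/well, rested 5 h at 37C, then given compounds in DMSO (217-fold dilution) for 16 h at 37C, 5% CO2. Following the CCF4-AM beta-lactamase read, CellTiter-Glo was added and luminescence was read after 30 min at room temperature.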

Test [8] concerns the target Cellular tumor antigen p53 (Homo sapiens) (UniProt P04637). The test is described as follows: TOX21_p53_BLA_p4_ratio: Tox21 HCT-116 p53 Agonism Beta-lactamase Assay, Ratio, Phase 4 (AID 2283601). In outline:
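HCT116 cells carrying an inducible beta-lactamase reporter were plated at 4000 cells/well, rested 5 h, then exposed to compounds in DMSO (217-fold dilution) for 16 h at 37C. CCF4-AM substrate was loaded 2 h at room temperature; 460/530 nm emission ratio scored gain-of-signal versus DMSO.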

Sequence of Cellular tumor antigen p53 (Homo sapiens) (P04637 whole entry, looked up): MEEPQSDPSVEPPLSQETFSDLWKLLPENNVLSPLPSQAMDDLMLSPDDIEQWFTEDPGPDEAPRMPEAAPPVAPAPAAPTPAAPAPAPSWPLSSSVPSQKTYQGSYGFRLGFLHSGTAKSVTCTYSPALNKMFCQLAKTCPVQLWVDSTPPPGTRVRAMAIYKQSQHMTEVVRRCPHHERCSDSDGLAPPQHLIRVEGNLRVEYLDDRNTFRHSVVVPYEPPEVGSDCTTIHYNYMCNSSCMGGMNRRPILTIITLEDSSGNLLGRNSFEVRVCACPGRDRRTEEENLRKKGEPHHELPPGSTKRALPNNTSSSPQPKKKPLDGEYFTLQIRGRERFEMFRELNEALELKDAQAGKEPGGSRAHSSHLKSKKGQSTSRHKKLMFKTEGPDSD

Turning to `COc1ccccc1/C=C/C=O`, the compound was classed as inactive in test [1], in test [2], in test [3], in test [4], in test [5] and in test [6]. For the same compound, the outcome in test [7] and in test [8] was inactive.

By AC50 is commonly meant the concentration giving half of the maximal activity seen. As to `CCCC1([C@H](O)C/C=C/[C@H]2[C@H](O)CC(=O)[C@@H]2CCCCCCC(=O)OC)CCC1`, the compound was called inactive in test [1], in test [2], in test [3], in test [4], in test [6] and in test [7]. The result in test [8] was inactive. Besides, the AC50 in test [5] is 36.3 µM (active).

With `O=C1c2cccc(O)c2C(=O)c2c(O)cccc21`, the outcome in test [1], in test [2], in test [3], in test [4], in test [5] and in test [6] was inactive. Moreover, the result in test [7] and in test [8] was inactive.

With `CC12CCC(C[N+](C)(CCC[N+](C)(C)C)C1)C2(C)C` (centres undefined), the call in test [1], in test [2], in test [3], in test [4], in test [5] and in test [6] was inactive. Moreover, the result in test [7] and in test [8] was inactive.

Consider `CC1(C)S[C@@H]2[C@H](NC(=O)Cc3ccccc3)C(=O)N2[C@H]1C(=O)O` (tested in a mixture with another compound), for which the compound was classed as inactive in test [1], in test [2], in test [3], in test [4], in test [5] and in test [6]. Moreover, the result in test [7] and in test [8] was inactive.

In the case of `NCCCC[C@H](NC(=O)[C@@H]1CCCN1C(=O)[C@@H]1CSSC[C@H](N)C(=O)N[C@@H](Cc2ccc(O)cc2)C(=O)N[C@@H](Cc2ccccc2)C(=O)N[C@@H](CCC(N)=O)C(=O)N[C@@H](CC(N)=O)C(=O)N1)C(=O)NCC(N)=O`, the call in test [1], in test [2], in test [3], in test [4], in test [5] and in test [6] was inactive. Also, the call in test [7] and in test [8] was inactive.

Turning to `CC(C)c1ccc2sc3ccccc3c(=O)c2c1`, the outcome in test [1], in test [2], in test [3], in test [4], in test [6] and in test [7] was inactive. In addition, the outcome in test [8] was inactive. Also, the AC50 in test [5] was 72.8 µM (active).

In the case of `C=CCN1C(=O)C(CC(C)C)NC1=S` (centres undefined), the result in test [1], in test [2], in test [3], in test [4], in test [5] and in test [6] was inactive. The outcome in test [7] and in test [8] was inactive.

In the case of `CC(=O)OC(OC(C)=O)c1ccc([N+](=O)[O-])o1`, the concentration at half-maximal activity (AC50) is 74.3 µM (active) in test [1], 74.1 µM (active) in test [3], 74.8 µM (active) in test [5] and 88 µM (active) in test [7]. In addition, the result in test [2], in test [4], in test [6] and in test [8] was inactive.

On to `COc1c(Br)cc(Br)c(C)c1Br`, for which the compound was classed as inactive in test [1], in test [2], in test [3], in test [4], in test [5] and in test [6]. Moreover, the call in test [7] and in test [8] was inactive.

For the compound `C[C@H]1O[C@@H](n2cc(F)c(=O)[nH]c2=O)[C@H](O)[C@@H]1O`, the AC50 in test [1] was 17.9 µM (active); in test [2] it was 23 µM (active); in test [3], 15.5 µM (active); in test [4] it was 20.7 µM (active); in test [6], 24.4 µM (active); in test [8] it was 27.5 µM (active). In addition, the outcome in test [5] and in test [7] was inactive.

With `CC[C@@H](CO)NCCN[C@@H](CC)CO`, the compound was called inactive in test [1], in test [2], in test [3], in test [4], in test [5] and in test [6]. Also, the outcome in test [7] and in test [8] was inactive.

In the case of `Cn1c(O)c(N=NC(N)=S)c2ccccc21`, the compound was called inactive in test [1], in test [2], in test [3], in test [4], in test [5] and in test [6]. In addition, the compound was called inactive in test [7] and in test [8].

`SC1CCCCC1`: the result in test [1], in test [2], in test [3], in test [4], in test [5] and in test [6] was inactive. For the same compound, the compound was called inactive in test [7] and in test [8].

`O=C(O)c1ccccc1[N+](=O)[O-]`: the outcome in test [1], in test [3], in test [4], in test [5], in test [7] and in test [8] was inactive. Besides, the concentration at half-maximal activity (AC50) was 73.7 µM (active) in test [2] and 86.4 µM (active) in test [6].

Consider `CCOc1cc([N+](=O)[O-])c(OCC)cc1N1CCOCC1`, for which the compound was classed as inactive in test [1], in test [2], in test [3], in test [4], in test [5] and in test [6]. Moreover, the call in test [7] and in test [8] was inactive.

Regarding `CC[C@@H](C(=O)O)[C@@H]1O[C@@H]([C@@H](C)[C@H](O)[C@H](C)C(=O)[C@H](CC)[C@H]2O[C@]3(C=C[C@@H](O)[C@]4(CC[C@@](C)([C@H]5CC[C@](O)(CC)[C@H](C)O5)O4)O3)[C@H](C)C[C@@H]2C)[C@@H](C)C[C@@H]1C`, the compound was classed as inactive in test [1], in test [3], in test [5] and in test [7]. The AC50 in test [2] was 4.53 µM (active); in test [4], 7.64 µM (active); in test [6] it was 7.63 µM (active); in test [8], 5.21 µM (active).

As to `CN=C(N)NCCC[C@H](N)C(=O)O`, the compound was classed as inactive in test [1], in test [2], in test [3], in test [4], in test [5] and in test [6]. Moreover, the compound was called inactive in test [7] and in test [8].
